Data from PubChem BioAssay (Tox21).
Records with an inconclusive call do not appear. A call without a number means that no potency is given here. Unmarked numbers belong to inactive results. Activity calls are given as the source filed them. Calls come from the whole dose curve.

Molecular target: Retinoic acid receptor RXR-alpha (Homo sapiens) (UniProt P19793)
Assay: qHTS assay to identify small molecule agonists of the RXR signaling pathway (AID 1159527); note: nearly all actives have a fitted effect of over 35% in size
Details: HEK293T RXRa-UAS-bla, beta-lactamase ratio, 16 h; series mostly up to 76.8 µM
Excerpt: U.S. Tox21 Program National Center for Advancing Translational Sciences [NCATS] NIH Chemical Genomics Center [NCGC] U.S. Environmental Protection Agency [EPA] National Institutes of Environmental Health Sciences [NIEHS] National Toxicology Program [NTP] U.S. Food and Drug Administration [FDA] Tox21 Assay Overview: The Retinoid X receptor (RXR), a nuclear hormone receptor expressed in liver, spleen, placenta, epidermis, central nervous system. These receptors are able to form homo and heterodimers with other nuclear receptors and due to this heterodimerizing ability, RXR functions as master regulators producing diverse physiological effects. Three subtypes of RXR exist; alpha, beta and gamma. Retinoid X receptor alpha (RXR-alpha) has potential roles in metabolic signaling pathways, skin alopecia, dermal cysts, cardiac development, insulin sensitization etc. Therefore screening environmental chemicals on RXR-alpha signaling can be used for the studies focused on such therapeutic applications. For quantification of RXR-alpha ligands signaling, GeneBLAzer RXR alpha-UAS-bla HEK 293T (Life Technologies, Carlsbad, CA) cells containing a beta-lactamase reporter-gene under control of Retinoid X receptor-alpha response element were used to screen Tox21 10K library.
Tox21 Assay Protocol Summary: RXR-alpha HEK 293T cells were dispensed at 2,000 cells/6 uL of assay medium containing 2% charcoal-stripped FBS using a Multidrop Combi (ThermoFisher Scientific, Waltham, MA) dispenser. The assay was performed in black wall/clear-bottom 1536-well plates (Greiner Bio-One North America Inc. Monroe, NC). 9-cis retinoic acid was used as a positive control in the agonist mode screen. After the assay plates were incubated at 37 C and 5% CO2 for 5 hr, 23 nL of compounds dissolved in DMSO, positive controls or DMSO only were transferred to the assay plate by a Pintool station (Kalypsys, San Diego, CA). The assay plates were incubated at 37 C and 5% CO2 for 16 hr. One uL of LiveBLAzer B/G FRET substrate (Life Technologies) was added using a Flying Reagent Dispenser (Aurora Discovery, San Diego, CA) and the plates were incubated at room temperature for 2 hr. Fluorescence intensity (405 nm excitation, 460/530 nm emission) was measured using an Envision plate reader (PerkinElmer, Shelton, CT).

Chain of Retinoic acid receptor RXR-alpha (Homo sapiens) (P19793 whole entry, looked up): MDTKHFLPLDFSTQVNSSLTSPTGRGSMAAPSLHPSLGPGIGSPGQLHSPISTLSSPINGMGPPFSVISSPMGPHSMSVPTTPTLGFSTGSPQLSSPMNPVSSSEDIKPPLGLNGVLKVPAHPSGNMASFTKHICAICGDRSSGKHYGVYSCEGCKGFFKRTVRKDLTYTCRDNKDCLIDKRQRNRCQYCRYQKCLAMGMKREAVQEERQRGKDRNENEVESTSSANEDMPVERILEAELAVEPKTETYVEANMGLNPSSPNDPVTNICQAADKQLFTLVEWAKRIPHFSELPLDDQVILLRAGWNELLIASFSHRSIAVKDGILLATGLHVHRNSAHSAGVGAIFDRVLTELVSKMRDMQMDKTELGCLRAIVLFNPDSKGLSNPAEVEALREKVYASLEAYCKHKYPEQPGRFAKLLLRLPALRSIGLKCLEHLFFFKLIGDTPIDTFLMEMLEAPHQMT

SMILES	Potency	activation
CC(C)=CCCC(C)CCOC(=O)C(C)C (stereo not given)	inactive	
CCc1cccc(C)c1	inactive	
NC(=O)c1ccccc1N	inactive	
CCCCCCCC/C=C\CCCCCCCC(=O)OCCOC(=O)CCCCCCC/C=C\CCCCCCCC	inactive	
CCCCCCCC(=O)OCC	inactive	
CC1(C)C(=O)N(CO)C(=O)N1CO	inactive	
C/C=C/C(=O)C1=C(C)CCCC1(C)C	inactive	
CCOCOCC	inactive	
SCCCCCCCCS	inactive	
NCCCCCCNCCCCCCN	inactive	
CCCCN(C)C	inactive	
CC(C)C(=O)OCc1ccccc1	inactive	
CCC1(c2cnc[nH]2)Cc2ccccc2C1	inactive	
CCOC(=O)CC(C)O (stereo not given)	inactive	
CN1CN(C)CN(C)C1	inactive	
CC(C)=C1CC[C@@H](C)CC1=O	inactive	
C[Si](C)O[Si](C)C	inactive	
CO[Si](CCCNCCNCCN)(OC)OC	inactive	
C=C(C)C(=O)OCCC[Si](Cl)(Cl)Cl	inactive	
O=Nc1ccc(NO)cc1	inactive	

SMILES	Potency	activation
O=C1OC(=O)c2ccc3c4c(ccc1c24)C(=O)OC3=O	inactive	
CC(C)=CC1CC(C)CCO1 (stereo not given)	inactive	
CCC(C)C(=O)OC (stereo not given)	inactive	
CN(C)CCN1CCOCC1	inactive	
[O]=[Zr]	inactive	
COc1nccnc1CC(C)C	inactive	
O=C(O)CC(=O)O	inactive	
C[C@@H]1CC[C@H]2C(C)(C)[C@H]3C[C@@]12CC[C@@]3(C)O	inactive	
COC(=O)[C@]1(C)CCC[C@@]2(C)[C@H]1CC=C1C=C(C(C)C)CC[C@@H]12	inactive	
CCC(C)c1ccccc1 (stereo not given)	inactive	
ClC/C=C\CCl	inactive	
CCc1ccc(O)c(C(C)(C)C)c1	inactive	
CC[N+](CC)(CC)Cc1ccccc1	inactive	
CCCCCCCCC(C)=O	inactive	
CCc1cccc(CC)c1N(COC)C(=O)CS(=O)(=O)O	inactive	
CO[Si](CCC1CCC2OC2C1)(OC)OC (stereo not given)	inactive	
CC(C)c1ccccc1N	inactive	
O=S(=O)(O)c1cc(S(=O)(=O)O)c2ccc3c(S(=O)(=O)O)cc(S(=O)(=O)O)c4ccc1c2c43		-3.71% [at 15.8 µM]
C(=C/c1ccccc1)/c1ccccc1	inactive	
C=C(C)CCCC	inactive	
